Assay results published in the supplement of paper PMC10849652.
Targets with a hit are over-represented here; the source holds about 7,900 in all. About 0.6% of all pairs of compound and target were hits. A number with no mark means an inactive call.

Experiments:
Test in all cases: log2 fold change, soluble protein after heating vs DMSO (PISA); higher = thermal stabilisation; K562 cells, 10 uM, 30 min; active = over 0.2 and 3.5 SD of the protein, either way, in both replicates (recomputed)
[1] = compound: CC[C@@H]1C(=O)N(C)c2cnc(Nc3ccc(C(=O)NC4CCN(C)CC4)cc3OC)nc2N1C1CCCC1
Summary of the method: (§1)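 K562 cells at 2×10^6 cells/mL were given 10 μM compound for 30 min. Aliquots then went through 3 min of heating across 48°C-58°C, were pooled, and were extracted in PBS with 0.5% NP-40 at 4°C, and the supernatant after 21,000xg for 90 min was quantified by TMTpro 16plex LC-MS/MS with channel sums equalised. Thermal stability relative to control samples, from duplicates, is given as log2 fold change.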

[2] = compound: CC[C@@H]1C(=O)N(C)c2cnc(Nc3ccc(C(=O)N[C@H]4CC[C@H](N5CCN(CC6CC6)CC5)CC4)cc3OC)nc2N1C(C)C [volasertib]
Summary of the method: as §1

[3] = compound: CC[C@H](C)N1C=C(C2=C(C=C(C=C21)C3=CN=C(C=C3)N4CCNCC4)C(=O)NCC5=C(C=C(NC5=O)C)C)C
Summary of the method: as §1

[4] = compound: CC[C@H](C)[C@@H](C(=O)N[C@@H]([C@@H](C)O)C(=O)N[C@@H](CC(C)C)C(=O)[C@]1(CO1)C)NC(=O)[C@H]([C@@H](C)CC)N(C)C(=O)C [epoxomicin]
Summary of the method: as §1

[5] = compound: CCn1c(C(=O)N(C2CC2)C2CC2)cc2c3c(ncn3C)c(Nc3cc(C)n(C)n3)nc21
Summary of the method: as §1

[6] = compound: CCn1cc(-c2ccnc3[nH]c(-c4cccc(CN(C)C)c4)cc23)c(-c2ccc(NC(=O)N(C)C)cc2)n1
Summary of the method: as §1

[7] = compound: CN(C)CC(=O)Nc1ccc2[nH]c(=O)c3ccccc3c2c1
Summary of the method: as §1

[8] = compound: CN(CCOC1=CC=C(C=C1)C[C@H]2C(=O)NC(=O)S2)C3=CC=CC=N3 (racemic) [rosiglitazone]
Summary of the method: as §1

[9] = compound: CN1C2=C(C3=C1C(=O)N(N=C3)CC4=CC(=CC=C4)N)SC(=C2)S(=O)C
Summary of the method: as §1

[10] = compound: CN1CCC(CNc2ccc3ncc(-c4cccc(OC(F)(F)F)c4)n3n2)CC1
Summary of the method: as §1

[11] = compound: CN1CCN(CCOc2cc(OC3CCOCC3)c3c(Nc4c(Cl)ccc5c4OCO5)ncnc3c2)CC1 [saracatinib]
Summary of the method: as §1

[12] = compound: CN1CCN(c2nc(C3=C(c4c[nH]c5ccccc45)C(=O)NC3=O)c3ccccc3n2)CC1 [sotrastaurin]
Summary of the method: as §1

[13] = compound: CN1CC[C@H](c2c(O)cc(O)c3c(=O)cc(-c4ccccc4Cl)oc23)[C@H](O)C1 [alvocidib]
Summary of the method: as §1

[14] = compound: CN1CCc2c(c3ccccc3n2Cc2ccc(C(=O)NO)cc2)C1 [Tubastatin A]
Summary of the method: as §1

[15] = compound: CNC(=O)C1=CC=CC=C1NC2=NC(=NC=C2Cl)NC3=C(C=C(C=C3)N4CCOCC4)OC
Summary of the method: as §1

[16] = compound: CNC(=O)c1ccc(Nc2ncc(C(F)(F)F)c(NCc3nccnc3N(C)S(C)(=O)=O)n2)cc1 [defactinib]
Summary of the method: as §1

[17] = compound: CNCc1ccc(-c2[nH]c3cc(F)cc4c3c2CCNC4=O)cc1 [rucaparib]
Summary of the method: as §1

[18] = compound: CNc1nc(-c2ccc3c(N)n[nH]c3c2)cc(N2C[C@@H](C(=O)NC3CCCCC3)CC[C@H]2C)n1
Summary of the method: as §1

[19] = compound: COC(=O)N[C@@H](C)CNc1nccc(-c2cn(C(C)C)nc2-c2cc(Cl)cc(NS(C)(=O)=O)c2F)n1 [encorafenib]
Summary of the method: as §1

[20] = compound: COC(=O)[C@H](CCSC)NC(=O)C1=C(C=C(C=C1)NC[C@H](CS)N)C2=CC=CC=C2
Summary of the method: as §1

Sequence of UniProt O43427 (O43427 whole entry, looked up): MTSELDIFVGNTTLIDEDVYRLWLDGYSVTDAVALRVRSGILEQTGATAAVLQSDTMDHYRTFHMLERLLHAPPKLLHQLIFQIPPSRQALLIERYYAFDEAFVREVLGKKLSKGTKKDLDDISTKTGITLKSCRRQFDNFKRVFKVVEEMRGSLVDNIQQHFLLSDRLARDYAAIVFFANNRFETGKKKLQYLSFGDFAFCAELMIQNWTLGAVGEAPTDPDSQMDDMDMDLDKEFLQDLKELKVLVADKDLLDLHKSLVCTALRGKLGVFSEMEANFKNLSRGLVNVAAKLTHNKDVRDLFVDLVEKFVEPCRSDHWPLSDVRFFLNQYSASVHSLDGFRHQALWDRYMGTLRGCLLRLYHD
Sequence of UniProt P02679 (P02679 whole entry, looked up): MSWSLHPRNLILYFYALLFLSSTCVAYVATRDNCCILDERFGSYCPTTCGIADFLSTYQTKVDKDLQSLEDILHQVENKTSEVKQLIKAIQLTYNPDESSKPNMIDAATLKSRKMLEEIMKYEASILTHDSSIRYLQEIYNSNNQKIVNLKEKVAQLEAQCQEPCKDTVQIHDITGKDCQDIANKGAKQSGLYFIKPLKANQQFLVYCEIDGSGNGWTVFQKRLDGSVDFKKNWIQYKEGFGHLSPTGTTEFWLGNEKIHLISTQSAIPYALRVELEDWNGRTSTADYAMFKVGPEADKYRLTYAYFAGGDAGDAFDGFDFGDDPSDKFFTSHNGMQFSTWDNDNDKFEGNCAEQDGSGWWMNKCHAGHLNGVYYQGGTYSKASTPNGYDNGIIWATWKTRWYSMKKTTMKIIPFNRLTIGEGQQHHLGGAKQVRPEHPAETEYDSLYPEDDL
Sequence of UniProt O14526 (O14526 whole entry, looked up): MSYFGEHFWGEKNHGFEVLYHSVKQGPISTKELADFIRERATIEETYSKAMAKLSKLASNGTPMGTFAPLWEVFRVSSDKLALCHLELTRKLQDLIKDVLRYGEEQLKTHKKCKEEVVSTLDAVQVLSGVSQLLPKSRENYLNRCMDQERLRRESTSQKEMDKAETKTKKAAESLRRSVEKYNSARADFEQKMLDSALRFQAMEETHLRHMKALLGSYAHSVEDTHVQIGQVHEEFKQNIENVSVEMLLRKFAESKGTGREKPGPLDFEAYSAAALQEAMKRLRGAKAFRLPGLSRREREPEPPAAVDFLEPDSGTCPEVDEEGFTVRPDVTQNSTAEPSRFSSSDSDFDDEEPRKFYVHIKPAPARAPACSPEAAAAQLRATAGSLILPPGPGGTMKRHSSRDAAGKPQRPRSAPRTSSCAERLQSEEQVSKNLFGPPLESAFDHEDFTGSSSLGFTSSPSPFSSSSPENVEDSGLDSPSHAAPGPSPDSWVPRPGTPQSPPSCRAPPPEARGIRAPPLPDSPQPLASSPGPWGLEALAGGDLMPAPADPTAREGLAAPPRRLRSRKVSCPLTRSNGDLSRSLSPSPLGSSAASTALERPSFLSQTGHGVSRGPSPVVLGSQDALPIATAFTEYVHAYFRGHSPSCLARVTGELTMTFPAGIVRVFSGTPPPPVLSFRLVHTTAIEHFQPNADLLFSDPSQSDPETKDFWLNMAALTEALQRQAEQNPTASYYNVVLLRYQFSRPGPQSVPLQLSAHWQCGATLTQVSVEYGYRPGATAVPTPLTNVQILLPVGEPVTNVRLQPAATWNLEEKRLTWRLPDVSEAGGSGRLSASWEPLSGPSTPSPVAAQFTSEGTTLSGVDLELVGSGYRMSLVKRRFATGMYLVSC
Sequence of UniProt Q13227 (Q13227 whole entry, looked up): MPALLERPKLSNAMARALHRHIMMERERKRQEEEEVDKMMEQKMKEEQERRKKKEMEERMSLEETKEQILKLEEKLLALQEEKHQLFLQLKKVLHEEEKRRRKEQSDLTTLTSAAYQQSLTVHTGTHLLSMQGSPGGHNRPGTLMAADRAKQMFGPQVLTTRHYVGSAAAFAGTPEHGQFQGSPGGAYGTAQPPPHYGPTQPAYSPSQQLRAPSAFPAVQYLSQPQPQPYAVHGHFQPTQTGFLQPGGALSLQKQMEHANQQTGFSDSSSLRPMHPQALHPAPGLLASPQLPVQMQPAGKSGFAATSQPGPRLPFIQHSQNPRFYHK
Sequence of UniProt Q53R41 (Q53R41 whole entry, looked up): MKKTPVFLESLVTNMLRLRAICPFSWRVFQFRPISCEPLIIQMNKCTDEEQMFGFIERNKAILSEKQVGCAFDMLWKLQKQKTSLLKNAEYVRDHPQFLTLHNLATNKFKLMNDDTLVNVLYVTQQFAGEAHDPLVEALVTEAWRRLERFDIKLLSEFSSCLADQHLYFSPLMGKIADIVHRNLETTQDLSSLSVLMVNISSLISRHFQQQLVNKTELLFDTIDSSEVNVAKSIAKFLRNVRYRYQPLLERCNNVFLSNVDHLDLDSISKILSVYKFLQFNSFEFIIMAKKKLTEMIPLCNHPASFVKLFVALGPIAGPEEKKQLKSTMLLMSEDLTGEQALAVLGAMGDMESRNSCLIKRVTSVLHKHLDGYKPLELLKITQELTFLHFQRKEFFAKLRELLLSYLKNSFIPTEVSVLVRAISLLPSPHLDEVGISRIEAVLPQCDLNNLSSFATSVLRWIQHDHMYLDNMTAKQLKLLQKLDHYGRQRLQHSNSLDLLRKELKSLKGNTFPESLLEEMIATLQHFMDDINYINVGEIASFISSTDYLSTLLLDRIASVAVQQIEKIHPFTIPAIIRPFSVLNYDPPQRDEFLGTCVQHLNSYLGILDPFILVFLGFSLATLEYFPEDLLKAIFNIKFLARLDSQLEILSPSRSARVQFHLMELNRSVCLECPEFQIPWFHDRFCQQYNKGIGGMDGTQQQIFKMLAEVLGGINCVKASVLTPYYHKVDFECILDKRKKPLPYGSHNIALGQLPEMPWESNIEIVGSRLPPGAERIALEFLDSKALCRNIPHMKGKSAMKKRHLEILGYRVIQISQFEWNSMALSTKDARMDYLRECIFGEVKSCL
Sequence of UniProt Q8IVP5 (Q8IVP5 whole entry, looked up): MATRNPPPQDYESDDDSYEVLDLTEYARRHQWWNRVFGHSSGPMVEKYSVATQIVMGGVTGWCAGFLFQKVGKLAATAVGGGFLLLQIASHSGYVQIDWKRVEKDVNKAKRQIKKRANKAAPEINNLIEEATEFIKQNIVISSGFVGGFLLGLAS
Sequence of UniProt Q04446 (Q04446 whole entry, looked up): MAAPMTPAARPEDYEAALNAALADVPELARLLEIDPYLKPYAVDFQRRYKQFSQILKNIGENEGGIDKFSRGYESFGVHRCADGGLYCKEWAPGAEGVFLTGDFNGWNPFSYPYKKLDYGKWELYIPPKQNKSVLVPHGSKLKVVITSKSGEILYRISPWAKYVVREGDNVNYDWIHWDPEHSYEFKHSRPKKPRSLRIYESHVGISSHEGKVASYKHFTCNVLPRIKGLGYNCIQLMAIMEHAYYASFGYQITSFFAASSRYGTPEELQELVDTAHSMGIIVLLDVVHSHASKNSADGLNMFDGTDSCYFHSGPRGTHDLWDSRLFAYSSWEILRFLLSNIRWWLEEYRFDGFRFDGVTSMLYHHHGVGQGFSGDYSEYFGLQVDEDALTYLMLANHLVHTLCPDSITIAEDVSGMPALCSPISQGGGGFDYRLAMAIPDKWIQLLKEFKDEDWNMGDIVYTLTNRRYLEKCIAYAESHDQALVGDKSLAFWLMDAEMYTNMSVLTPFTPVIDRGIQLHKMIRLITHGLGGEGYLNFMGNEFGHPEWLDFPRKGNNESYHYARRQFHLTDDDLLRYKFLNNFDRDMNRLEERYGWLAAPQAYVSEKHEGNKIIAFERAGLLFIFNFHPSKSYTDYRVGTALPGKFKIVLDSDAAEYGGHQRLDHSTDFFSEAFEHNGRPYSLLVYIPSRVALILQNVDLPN
Sequence of UniProt P54652 (P54652 whole entry, looked up): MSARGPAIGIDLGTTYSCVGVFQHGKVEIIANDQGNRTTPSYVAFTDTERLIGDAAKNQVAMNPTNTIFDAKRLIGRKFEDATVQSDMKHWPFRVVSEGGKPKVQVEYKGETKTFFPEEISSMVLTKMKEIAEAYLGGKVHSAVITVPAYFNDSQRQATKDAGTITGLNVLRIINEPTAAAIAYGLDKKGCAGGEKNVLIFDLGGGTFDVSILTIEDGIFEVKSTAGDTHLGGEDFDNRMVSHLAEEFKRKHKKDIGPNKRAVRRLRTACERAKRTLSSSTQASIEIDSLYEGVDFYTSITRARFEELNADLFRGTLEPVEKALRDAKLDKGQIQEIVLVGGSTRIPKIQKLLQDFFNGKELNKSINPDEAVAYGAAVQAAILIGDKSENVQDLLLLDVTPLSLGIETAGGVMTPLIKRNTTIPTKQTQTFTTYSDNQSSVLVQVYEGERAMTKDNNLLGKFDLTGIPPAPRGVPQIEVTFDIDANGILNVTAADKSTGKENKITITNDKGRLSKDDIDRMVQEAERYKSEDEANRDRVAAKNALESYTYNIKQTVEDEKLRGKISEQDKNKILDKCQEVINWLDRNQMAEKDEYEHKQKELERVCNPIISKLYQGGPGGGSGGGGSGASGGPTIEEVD
Sequence of UniProt Q9H4G4 (Q9H4G4 whole entry, looked up): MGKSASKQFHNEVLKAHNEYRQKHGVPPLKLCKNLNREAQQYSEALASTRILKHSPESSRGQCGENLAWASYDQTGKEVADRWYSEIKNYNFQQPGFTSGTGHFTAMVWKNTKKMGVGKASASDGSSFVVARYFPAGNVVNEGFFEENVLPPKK
Sequence of UniProt Q9Y324 (Q9Y324 whole entry, looked up): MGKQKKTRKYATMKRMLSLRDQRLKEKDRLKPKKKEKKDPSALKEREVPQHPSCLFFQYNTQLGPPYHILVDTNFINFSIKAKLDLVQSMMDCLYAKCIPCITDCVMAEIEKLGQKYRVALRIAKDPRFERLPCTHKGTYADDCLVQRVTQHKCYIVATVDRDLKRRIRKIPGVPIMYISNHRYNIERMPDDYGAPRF
Sequence of UniProt P01344 (P01344 whole entry, looked up): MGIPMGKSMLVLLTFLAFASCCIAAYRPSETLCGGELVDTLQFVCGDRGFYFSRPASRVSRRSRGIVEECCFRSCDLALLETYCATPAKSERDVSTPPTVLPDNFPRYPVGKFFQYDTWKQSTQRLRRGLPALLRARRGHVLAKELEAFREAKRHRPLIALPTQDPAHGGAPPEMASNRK

Target	log2 fold change [1]	log2 fold change [2]	log2 fold change [3]	log2 fold change [4]	log2 fold change [5]	log2 fold change [6]	log2 fold change [7]	log2 fold change [8]	log2 fold change [9]	log2 fold change [10]	log2 fold change [11]	log2 fold change [12]	log2 fold change [13]	log2 fold change [14]	log2 fold change [15]	log2 fold change [16]	log2 fold change [17]	log2 fold change [18]	log2 fold change [19]	log2 fold change [20]
GTF2A2 (UniProt P52657)	0.053	0.097	-0.07	0.036	0.03	0.025	-0.03	0.003	-0.046	-0.031	0.034	0.018	-0.003	0.026	-0.031	-0.025	-0.061	-0.025	-0.022	0.018
HAT1 (UniProt O14929)	-0.185	-0.313 (active)	0.02	0.035	0.014	-0.057	-0.007	0.049	-0.081	0.026	0.047	-0.058	-0.209	0.036	0.05	-0.139	-0.066	-0.061	0.064	-0.017
IFRD2 isoform 2 (UniProt Q12894)	0.084	0.045	-0.261	-0.02	0	0.029	-0.319	0.225	-0.023	0.196	0.126	0.31	-0.017	-0.272	0.022	0.16	-0.549 (active)	-0.095	-0.031	0.026
FAT1 (UniProt Q14517)	–	0.009	-0.048	-0.05	0.006	-0.018	0.07	0.095	-0.11	0.082	-0.085	-0.072	0.021	-0.031	-0.041	-0.05	–	-0.094	–	-0.087
FUT8 (UniProt Q9BYC5)	-0.327 (active)	–	-0.042	0.002	0.08	0.06	0.175	-0.001	-0.04	-0.057	-0.095	-0.049	0.055	0.02	0.023	0.049	-0.037	0.017	0.018	0.506 (active)
GPS2 (UniProt Q13227)	0.151	-0.072	0.082	0.016	-0.011	–	0.068	0.027	–	–	–	-0.007	–	0.033	0.008	-0.079	0.02	–	0.041	-0.025
GPD1 (UniProt P21695)	–	-0.161	0	-0.205	-0.23	-0.011	-0.045	0.027	-0.126	-0.183	-0.005	0.065	0.131	-0.027	-0.298	-0.072	–	0.05	–	0.016
FUNDC1 (UniProt Q8IVP5)	–	0.078	–	–	–	–	–	-0.13	–	–	–	0.049	–	–	–	–	–	–	–	–
GLIPR2 (UniProt Q9H4G4)	-0.047	0.163	–	-0.088	-0.041	-0.032	-0.117	0.151	-0.084	-0.239	0.002	-0.027	0.054	-0.002	0.036	0.047	0.015	0.035	-0.062	-0.013
FCHO1 (UniProt O14526)	-0.186	-0.768 (active)	0.168	0.05	0.067	–	0.112	–	0.025	–	-0.064	-0.162	-0.049	0.007	0.043	-0.042	0.248	0.054	0.101	0.046
IGF2 isoform 3 (UniProt P01344)	–	–	–	–	-0.395	–	-0.218	–	0.135	–	0.148	–	–	–	-0.033	0.007	–	-0.105	–	0.006
HNRNPUL1 (UniProt M0R247)	-0.072	0.16	-0.101	–	0.121	–	–	–	0.21	–	-0.327	0.128	0.326	-0.054	-0.145	–	0.09	-0.431	-0.086	–
GBE1 (UniProt Q04446)	0.042	-0.61 (active)	–	0.168	0.016	–	0.058	-0.128	0.071	–	-0.252	–	-0.084	0.055	-0.027	-0.195	-0.132	0.076	0.062	-0.034
GREB1 (UniProt Q4ZG55)	–	–	–	-0.081	-0.108	–	-0.095	–	–	–	–	-0.175	0.123	0.264	-0.113	-0.008	–	–	–	-0.112
FIBP (UniProt O43427)	0.164	-0.093	–	-0.023	-0.026	-0.023	-0.043	-0.012	-0.072	-0.229	-0.074	-0.05	-0.01	0.07	0.002	-0.046	0.395 (active)	-0.085	0.039	0.004
FASTKD1 (UniProt Q53R41)	-0.023	–	-0.088	0.155	-0.151	0.051	0.064	0.014	0.072	-0.188	-0.118	-0.046	-0.12	0.037	0.037	-0.22	-0.093	0.112	0.026	-0.02
GPNMB (UniProt Q14956)	0.206	–	–	-0.191	0.149	–	–	–	–	–	–	–	–	–	-0.221	–	0.007	–	-0.25	–
HSPA2 (UniProt P54652)	–	–	-0.014	–	-0.012	–	–	0.02	–	–	–	0.038	–	–	0.809 (active)	–	–	–	–	–
FGG (UniProt P02679)	–	-0.042	–	–	–	0.035	–	–	–	0.137	–	–	–	–	–	–	–	–	–	–
FCF1 (UniProt Q9Y324)	0.095	0.108	–	-0.003	–	0.134	-0.041	–	0.107	0.219	-0.111	-0.116	–	0.07	–	0.26	0.187	0.2	0.121	-0.044
FMR1 (UniProt Q06787)	-0.068	-0.173	–	–	0.178	0.088	–	–	–	0.279	–	-0.105	0.046	–	0.006	–	0.19	–	0.04	–
GTPBP6 (UniProt O43824)	-0.07	–	-0.041	0.026	0.025	-0.079	0.034	0.299	-0.13	-0.007	0.049	-0.011	0.015	-0.03	-0.149	-0.013	0.053	0.007	-0.086	0.057
